Assays:
Assay in all cases: growth AUC relative to DMSO control (median of replicates) (fraction); higher = more growth (less inhibition), active = hit call of the paper
Details in all cases: 20 µM; 24 h;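 active = AUC reduced over 20% with Padj below 0.05 in at least 2 of 3 replicates; inactive = otherwise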
Coprococcus comes = test system: Coprococcus comes
Outline: (§1)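 Area under the growth curve was normalised to the plate median of solvent-only wells, except on the industrial chemical plate, where row and column medians were used. Curves came from gut bacterial monocultures grown anaerobically at 37 °C in mGAM with 20 µM compound (1% DMSO), starting at OD600 0.05 and read at OD600 every hour for 24 h. The minimum OD of each curve was set to 0, and values are medians of three biological replicates grown on separate days.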

Escherichia coli ED1a = test system: Escherichia coli ED1a
Outline: as §1

Escherichia coli IAI1 = test system: Escherichia coli IAI1
Outline: as §1

Eubacterium rectale = test system: Eubacterium rectale
Outline: as §1

[1] = test system: Fusobacterium nucleatum subsp. animalis
Outline: as §1

Lactobacillus gasseri = test system: Lactobacillus gasseri
Outline: as §1

Lactobacillus paracasei = test system: Lactobacillus paracasei
Outline: as §1

Odoribacter splanchnicus = test system: Odoribacter splanchnicus
Outline: as §1

[2] = test system: Parabacteroides distasonis
Outline: as §1

Parabacteroides merdae = test system: Parabacteroides merdae
Outline: as §1

Roseburia intestinalis = test system: Roseburia intestinalis
Outline: as §1

Streptococcus salivarius = test system: Streptococcus salivarius
Outline: as §1

Measured: growth AUC

COC(=O)CCCOc1ccc(Cl)cc1Cl
inactive: Coprococcus comes 0.968 | Escherichia coli ED1a 0.983 | Escherichia coli IAI1 0.958 | Eubacterium rectale 1.1 | [1] 0.966 | Lactobacillus gasseri 0.916 | Lactobacillus paracasei 0.916 | Odoribacter splanchnicus 0.925 | [2] 0.791 | Parabacteroides merdae 0.97 | Roseburia intestinalis 0.887 | Streptococcus salivarius 0.931

O=[N+]([O-])c1ccc(O)cc1
inactive: Coprococcus comes 0.973 | Escherichia coli ED1a 1.01 | Escherichia coli IAI1 0.994 | Eubacterium rectale 0.994 | [1] 0.979 | Lactobacillus gasseri 0.985 | Lactobacillus paracasei 0.987 | Odoribacter splanchnicus 1.01 | [2] 0.99 | Parabacteroides merdae 0.99 | Roseburia intestinalis 1.14 | Streptococcus salivarius 1

O=S(=O)(Cc1ccc(Cl)cc1)c1ccc(Cl)cc1
inactive: Coprococcus comes 0.978 | Escherichia coli ED1a 0.97 | Escherichia coli IAI1 1.02 | Eubacterium rectale 1.02 | [1] 0.977 | Lactobacillus gasseri 1.04 | Lactobacillus paracasei 1.03 | Odoribacter splanchnicus 0.995 | [2] 1 | Parabacteroides merdae 0.98 | Roseburia intestinalis 1.05 | Streptococcus salivarius 1.06

COC(=O)Cc1cccc2ccccc12
inactive: Coprococcus comes 0.997 | Escherichia coli ED1a 0.969 | Escherichia coli IAI1 0.968 | Eubacterium rectale 1.07 | [1] 0.996 | Lactobacillus gasseri 0.924 | Lactobacillus paracasei 0.974 | Odoribacter splanchnicus 1.08 | [2] 0.986 | Parabacteroides merdae 0.995 | Roseburia intestinalis 1.04 | Streptococcus salivarius 1.01

CCc1cccc(C)c1N(C(=O)C(=O)O)C(C)COC (stereo unspecified)
inactive: Coprococcus comes 1.02 | Escherichia coli ED1a 0.992 | Escherichia coli IAI1 0.987 | Eubacterium rectale 0.979 | [1] 1.01 | Lactobacillus gasseri 0.977 | Lactobacillus paracasei 0.852 | Odoribacter splanchnicus 1.04 | [2] 1.02 | Parabacteroides merdae 1.01 | Roseburia intestinalis 0.982 | Streptococcus salivarius 1

Nc1cc(Cl)nc(C(=O)O)c1Cl
inactive: Coprococcus comes 1.03 | Escherichia coli ED1a 1.04 | Escherichia coli IAI1 1.02 | Eubacterium rectale 1.01 | [1] 1.03 | Lactobacillus gasseri 0.961 | Lactobacillus paracasei 1.24 | Odoribacter splanchnicus 1.05 | [2] 1.03 | Parabacteroides merdae 1.02 | Roseburia intestinalis 1.01 | Streptococcus salivarius 1.03

O=C(O)COc1ccc(Cl)c2cccnc12
inactive: Coprococcus comes 0.997 | Escherichia coli ED1a 1.05 | Escherichia coli IAI1 1.04 | Eubacterium rectale 1.02 | [1] 1.11 | Lactobacillus gasseri 1.07 | Lactobacillus paracasei 1.01 | Odoribacter splanchnicus 1.01 | [2] 1 | Parabacteroides merdae 1 | Roseburia intestinalis 0.963 | Streptococcus salivarius 1.05

COCCCNc1nc(NC(C)C)nc(SC)n1
inactive: Coprococcus comes 0.963 | Escherichia coli ED1a 1.01 | Escherichia coli IAI1 0.986 | Eubacterium rectale 0.914 | [1] 0.904 | Lactobacillus gasseri 1.04 | Lactobacillus paracasei 0.943 | Odoribacter splanchnicus 0.954 | [2] 1.01 | Parabacteroides merdae 0.992 | Roseburia intestinalis 0.995 | Streptococcus salivarius 0.969

COc1nc(NC(=O)NS(=O)(=O)c2ccccc2C(F)(F)F)nc(C(F)(F)F)n1
inactive: Coprococcus comes 1.01 | Escherichia coli ED1a 0.99 | Escherichia coli IAI1 1 | Eubacterium rectale 0.979 | [1] 0.988 | Lactobacillus gasseri 0.899 | Lactobacillus paracasei 0.986 | Odoribacter splanchnicus 1.06 | [2] 0.996 | Parabacteroides merdae 0.964 | Roseburia intestinalis 0.993 | Streptococcus salivarius 1.02

Oc1ccccc1O
inactive: Coprococcus comes 0.993 | Escherichia coli ED1a 0.994 | Escherichia coli IAI1 1.01 | Eubacterium rectale 1 | [1] 1.01 | Lactobacillus gasseri 1 | Lactobacillus paracasei 0.995 | Odoribacter splanchnicus 1.08 | [2] 1.02 | Parabacteroides merdae 1 | Roseburia intestinalis 1.1 | Streptococcus salivarius 0.987

CCOCN(C(=O)C(=O)O)c1c(C)cccc1CC
inactive: Coprococcus comes 1.01 | Escherichia coli ED1a 1 | Escherichia coli IAI1 0.996 | Eubacterium rectale 0.989 | [1] 1.03 | Lactobacillus gasseri 0.989 | Lactobacillus paracasei 1.05 | Odoribacter splanchnicus 0.991 | [2] 1.02 | Parabacteroides merdae 1.01 | Roseburia intestinalis 0.996 | Streptococcus salivarius 1.04

Nc1nc2ccccc2[nH]1
inactive: Coprococcus comes 0.971 | Escherichia coli ED1a 0.976 | Escherichia coli IAI1 0.986 | Eubacterium rectale 1.08 | [1] 0.932 | Lactobacillus gasseri 0.883 | Lactobacillus paracasei 0.969 | Odoribacter splanchnicus 0.942 | [2] 0.615 | Parabacteroides merdae 0.933 | Roseburia intestinalis 0.901 | Streptococcus salivarius 0.953

C=CCO/N=C(\CCC)C1=C([O-])CC(C)(C)C(C(=O)OC)C1=O.[Na+] (stereo unspecified)
inactive: Coprococcus comes 1.03 | Escherichia coli ED1a 1.02 | Escherichia coli IAI1 1.02 | Eubacterium rectale 1.12 | [1] 1.12 | Lactobacillus gasseri 0.892 | Lactobacillus paracasei 1.04 | Odoribacter splanchnicus 1.05 | [2] 1.01 | Parabacteroides merdae 1.06 | Roseburia intestinalis 0.982 | Streptococcus salivarius 1.02

O=S(=O)(Oc1ccc(Cl)cc1)c1ccccc1
inactive: Coprococcus comes 0.997 | Escherichia coli ED1a 0.981 | Escherichia coli IAI1 0.967 | Eubacterium rectale 0.874 | [1] 0.872 | Lactobacillus gasseri 0.99 | Lactobacillus paracasei 1.08 | Odoribacter splanchnicus 0.987 | [2] 0.974 | Parabacteroides merdae 0.957 | Roseburia intestinalis 0.988 | Streptococcus salivarius 0.955

CN(C)C(=O)NC1CCCCCCC1
inactive: Coprococcus comes 1.03 | Escherichia coli ED1a 0.999 | Escherichia coli IAI1 0.998 | Eubacterium rectale 1.06 | [1] 1.04 | Lactobacillus gasseri 1.04 | Lactobacillus paracasei 0.978 | Odoribacter splanchnicus 0.948 | [2] 1.02 | Parabacteroides merdae 1.01 | Roseburia intestinalis 1.08 | Streptococcus salivarius 1.05

CCN(Cc1c(F)cccc1Cl)c1c([N+](=O)[O-])cc(C(F)(F)F)cc1[N+](=O)[O-]
inactive: Coprococcus comes 0.784 | Escherichia coli ED1a 0.982 | Escherichia coli IAI1 0.986 | Eubacterium rectale 0.896 | [1] 0.937 | Lactobacillus gasseri 0.896 | Lactobacillus paracasei 1.03 | Odoribacter splanchnicus 1.03 | [2] 0.934 | Parabacteroides merdae 0.903 | Roseburia intestinalis 0.864 | Streptococcus salivarius 0.926

COCC(=O)N(c1c(C)cccc1C(=O)O)C(C)C(=O)O (stereo unspecified)
inactive: Coprococcus comes 1.01 | Escherichia coli ED1a 0.986 | Escherichia coli IAI1 0.978 | Eubacterium rectale 0.949 | [1] 0.879 | Lactobacillus gasseri 1.07 | Lactobacillus paracasei 0.734 | Odoribacter splanchnicus 1.1 | [2] 1.01 | Parabacteroides merdae 0.989 | Roseburia intestinalis 1.02 | Streptococcus salivarius 0.982

N[C@@H](Cc1cc(I)c(Oc2cc(I)c(O)c(I)c2)c(I)c1)C(=O)O
inactive: Coprococcus comes 0.906 | Escherichia coli ED1a 0.959 | Escherichia coli IAI1 0.941 | Eubacterium rectale 1.04 | [1] 0.838 | Lactobacillus gasseri 0.87 | Lactobacillus paracasei 0.886 | Odoribacter splanchnicus 0.957 | [2] 0.921 | Parabacteroides merdae 0.949 | Roseburia intestinalis 0.798 | Streptococcus salivarius 0.923

CC(C)OC(=O)[C@@H](C)N(C(=O)c1ccccc1)c1ccc(F)c(Cl)c1
inactive: Coprococcus comes 1.05 | Escherichia coli ED1a 1.03 | Escherichia coli IAI1 1 | Eubacterium rectale 1.27 | [1] 1.1 | Lactobacillus gasseri 0.933 | Lactobacillus paracasei 1.09 | Odoribacter splanchnicus 0.977 | [2] 1 | Parabacteroides merdae 1.01 | Roseburia intestinalis 0.999 | Streptococcus salivarius 1

c1ccc2c(c1)Cc1ccccc1-2
inactive: Coprococcus comes 1.01 | Escherichia coli ED1a 1.03 | Escherichia coli IAI1 1 | Eubacterium rectale 1 | [1] 1.03 | Lactobacillus gasseri 1.05 | Lactobacillus paracasei 1.05 | Odoribacter splanchnicus 1.05 | [2] 0.962 | Parabacteroides merdae 1.02 | Roseburia intestinalis 1 | Streptococcus salivarius 0.985

CC(C)N(C(=O)CS(=O)(=O)[O-])c1ccccc1.[Na+]
inactive: Coprococcus comes 0.982 | Escherichia coli ED1a 0.978 | Escherichia coli IAI1 0.988 | Eubacterium rectale 1.07 | [1] 1.09 | Lactobacillus gasseri 0.948 | Lactobacillus paracasei 1 | Odoribacter splanchnicus 0.981 | [2] 0.96 | Parabacteroides merdae 1 | Roseburia intestinalis 1.02 | Streptococcus salivarius 0.997

CC1(C)C(C(=O)OC(C#N)c2cccc(Oc3ccccc3)c2)C1C(Br)C(Br)(Br)Br (stereo unspecified)
inactive: Coprococcus comes 0.99 | Escherichia coli ED1a 1.02 | Escherichia coli IAI1 1.01 | Eubacterium rectale 0.996 | [1] 1.05 | Lactobacillus gasseri 1.04 | Lactobacillus paracasei 1.12 | Odoribacter splanchnicus 1.06 | [2] 0.998 | Parabacteroides merdae 1 | Roseburia intestinalis 0.932 | Streptococcus salivarius 0.972

Cc1nc(C(F)(F)F)c(C(=O)Nc2c(Br)cc(OC(F)(F)F)cc2Br)s1
inactive: Coprococcus comes 1.06 | Escherichia coli ED1a 1.02 | Escherichia coli IAI1 1.02 | Eubacterium rectale 0.852 | [1] 1.09 | Lactobacillus gasseri 1.15 | Lactobacillus paracasei 1.1 | Odoribacter splanchnicus 0.942 | [2] 0.944 | Parabacteroides merdae 1 | Roseburia intestinalis 1.08 | Streptococcus salivarius 0.972
